Assay results published in PubChem BioAssay (NCI).
Several values for one entry are separate records, joined by “and”; a condition that tells them apart may be missing. Equal values may be shown once. About 79,000 compounds went through this panel and 15% of them were active in at least one assay; those are over-represented in the sample as a whole. The source holds several records for some structures; these can differ, active in one and inactive in another. Activity calls are given as the source filed them. Rule as the data show it: active = growth inhibition above about 70%; inactive = the rest.

What was measured:
[1] = NCI Yeast Anticancer Drug Screen. Data for the wt1 strain (AID 149);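 also: 0% = growth of vehicle-treated wt1 cultures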; details: S. cerevisiae wt1 strain (SPY 50644) growth inhibition, stronger effect = higher value
In short: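 Measured: growth of wt1 yeast under compound versus vehicle treatment, reported as inhibition.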

[2] = NCI Yeast Anticancer Drug Screen. Data for the rad50EPP+ strain (AID 151);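 also: 0% = growth of vehicle-treated control cultures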; details: S. cerevisiae rad50 mutant strain, stronger effect = higher value
In short: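 Vehicle-normalised growth inhibition; rad50EPP+ yeast strain, altered in DNA damage repair, compound-treated.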

[3] = NCI Yeast Anticancer Drug Screen. Data for the mgt1 strain (AID 153); details: S. cerevisiae mgt1 mutant growth inhibition, stronger effect = higher value
In short: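 Vehicle-normalized growth inhibition is determined in mgt1 yeast, a strain selected for a defined alteration in DNA repair or cell cycle control.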

[4] = NCI Yeast Anticancer Drug Screen. Data for the rad50 strain (AID 155);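 also: 0% = growth of vehicle-only cultures of the same strain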; details: S. cerevisiae rad50 strain growth inhibition, stronger effect = higher value
In short: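 Growth of the mutant yeast was measured after compound exposure and referenced to vehicle-treated cultures.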

[5] = NCI Yeast Anticancer Drug Screen. Data for the mec2-1 strain (AID 157); details: S. cerevisiae mec2-1 strain, stronger effect = higher value
In short: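 Mutant yeast (mec2-1) grown with compound; growth inhibition relative to vehicle control reported.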

[6] = NCI Yeast Anticancer Drug Screen. Data for the sgs1 mgt1 strain (AID 161);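 also: 0% = growth of cultures given vehicle only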; details: S. cerevisiae sgs1 mgt1 strain, stronger effect = higher value
In short: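 This yeast growth screen uses a strain with defined DNA-repair lesions; compound-treated growth is compared with vehicle-treated growth.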

[7] = NCI Yeast Anticancer Drug Screen. Data for the CLN2oe strain (AID 163);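 also: 0% = growth of vehicle-only control cultures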; details: S. cerevisiae CLN2oe strain, stronger effect = higher value
In short: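 Compounds are applied to yeast harbouring a defined cell-cycle control change; reduced growth compared with vehicle-treated controls gives the value.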

[8] = NCI Yeast Anticancer Drug Screen. Data for the cln2 rad14 strain (AID 165);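 also: 0% = growth equal to vehicle treated cultures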; details: S. cerevisiae cln2 rad14 strain, stronger effect = higher value
In short: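 Readout is yeast growth inhibition versus vehicle-treated controls, using a strain with cln2 and rad14 alterations exposed to compound.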

[9] = NCI Yeast Anticancer Drug Screen. Data for the bub3 strain (AID 167); details: S. cerevisiae bub3 mutant strain, stronger effect = higher value
In short: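 Whole-cell yeast assay. The mutant strain was incubated with compounds, and growth inhibition was determined by comparison with vehicle-treated cells.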

[10] = NCI Yeast Anticancer Drug Screen. Data for the wt2 strain (AID 169);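 also: 0% = growth of vehicle-treated yeast cultures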; details: S. cerevisiae wt2 strain growth inhibition, stronger effect = higher value
In short: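 Against vehicle-treated controls, the growth of yeast exposed to each compound was compared, and the inhibition was recorded.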

[11] = NCI Yeast Anticancer Drug Screen. Data for the mlh1 strain (AID 171);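 also: 0% = growth of vehicle-treated control cultures of the same strain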; details: S. cerevisiae mlh1 strain growth inhibition, stronger effect = higher value
In short: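 Measured: yeast growth. Reference: vehicle-treated controls. Organism: strain with a defined alteration affecting DNA damage repair or cell cycle control, treated with compound.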

[12] = NCI Yeast Anticancer Drug Screen. Data for the sgs1 strain (AID 173);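 also: 0% = growth of vehicle-only control cultures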; details: S. cerevisiae sgs1 mutant, stronger effect = higher value
In short: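 Each compound was added to cultures of the altered yeast strain. Growth was recorded, and inhibition was derived by comparison with vehicle controls.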

[13] = NCI Yeast Anticancer Drug Screen. Data for the mlh1 rad18 strain (AID 175); details: S. cerevisiae mlh1 rad18 strain growth inhibition, stronger effect = higher value
In short: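 Genetically defined yeast (DNA repair-deficient) exposed to compounds; growth inhibition determined relative to vehicle.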

[14] = NCI Yeast Anticancer Drug Screen. Data for the rad18 strain (AID 177); details: S. cerevisiae rad18 mutant growth inhibition, stronger effect = higher value
In short: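 Vehicle-treated cultures served as the baseline for scoring compound-induced growth inhibition in DNA-repair-mutant yeast.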

[15] = NCI Yeast Anticancer Drug Screen. Data for the rad14 strain (AID 159);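 also: 0% = growth of vehicle-treated control cultures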; details: S. cerevisiae rad14 strain growth inhibition, stronger effect = higher value
In short: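 Here, inhibition of yeast growth was measured after compound exposure, using a strain with a genetic defect in DNA damage repair and vehicle-treated cultures as the reference.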

[16] = at 5.0 µM (retest, dose inferred, filed as 0.5)
[17] = at 50.0 µM (retest, dose inferred, filed as 5.0)

Measured: growth inhibition

CC(C)C(C)/C=C\C(C)C1CCC2C3=CC=C4CC(O)CCC4(C)C3CCC21C (stereo unspecified)
inactive: [1]; at 1.2 µM 2% | [1]; at 3.7 µM -1% | [1]; at 11.0 µM 0% | [1]; at 33.0 µM -3% | [1]; at 100.0 µM -3% | [2]; at 1.2 µM -2% | [2]; at 3.7 µM -3% | [2]; at 11.0 µM -9% | [2]; at 33.0 µM -9% | [2]; at 100.0 µM 1% | [3]; at 1.2 µM 0% | [3]; at 3.7 µM 3% | [3]; at 11.0 µM -1% | [3]; at 33.0 µM -9% | [3]; at 100.0 µM -4% | [4]; at 1.2 µM -1% | [4]; at 3.7 µM 5% | [4]; [16] 51% | [4]; at 11.0 µM -3% | [4]; at 33.0 µM -1% | [4]; at 100.0 µM 22% | [5]; at 1.2 µM 0% | [5]; at 3.7 µM 0% | [5]; at 11.0 µM -2% | [5]; at 33.0 µM -1% | [5]; at 50.0 µM 44.5% | [5]; at 100.0 µM -17% | [6]; [16] 17% | [6]; [17] 48% | [6]; at 50.0 µM 66.7% | [7]; at 1.2 µM 0% | [7]; at 3.7 µM -2% | [7]; at 11.0 µM -2% | [7]; at 33.0 µM -4% | [7]; at 100.0 µM 11% | [8]; at 50.0 µM 35.4% | [9]; at 1.2 µM -1% | [9]; at 3.7 µM 3% | [9]; at 11.0 µM -2% | [9]; at 33.0 µM -10% | [9]; at 50.0 µM 42% | [9]; at 100.0 µM 32% | [10]; at 1.2 µM 0% | [10]; at 3.7 µM 1% | [10]; at 11.0 µM 1% | [10]; at 33.0 µM 1% | [10]; at 100.0 µM 14% | [11]; at 1.2 µM -1% | [11]; at 3.7 µM -3% | [11]; at 11.0 µM -5% | [11]; at 33.0 µM -11% | [11]; at 100.0 µM 10% | [12]; at 1.2 µM -1% | [12]; at 3.7 µM -4% | [12]; at 11.0 µM -3% | [12]; at 33.0 µM -6% | [12]; at 100.0 µM 19% | [13]; [16] 40% | [14]; at 1.2 µM -2% | [14]; at 3.7 µM -5% | [14]; at 11.0 µM -13% | [14]; at 33.0 µM -19% | [14]; at 100.0 µM -7%
active: [4]; [17] 84% | [4]; at 50.0 µM 83.2% | [5]; [16] 89% | [5]; [17] 99% | [8]; [16] 91% | [8]; [17] 95% | [9]; [16] 99% | [9]; [17] 99% | [13]; [17] 81% | [13]; at 50.0 µM 86.5%

CN(C)CCOC1(Cc2ccc(F)cc2)CCC(C(C)(C)C)CC1 (stereo unspecified)
-1% (inactive) and 92% (active): [5]; [17]
46.3% (inactive) and 99.2% (active): [9]; at 50.0 µM
38.3% (inactive) and 99.1% (active): [4]; at 50.0 µM
56% (inactive) and 99% (active): [9]; [17]
65% (inactive) and 92% (active): [4]; [17]
15.3% (inactive) and 99.3% (active): [8]; at 50.0 µM
inactive: [2]; at 1.2 µM -1% | [2]; at 3.7 µM -13% | [2]; at 11.0 µM -27% | [2]; at 33.0 µM -61% | [2]; at 100.0 µM 68% | [3]; at 1.2 µM 18% | [3]; at 3.7 µM 8% | [3]; at 11.0 µM 20% | [3]; at 33.0 µM 53% | [4]; at 1.2 µM -10% | [4]; at 3.7 µM 6% | [4]; [16] 4% and -18% | [4]; at 11.0 µM 14% | [4]; at 33.0 µM 53% | [5]; at 1.2 µM -12% | [5]; at 3.7 µM -10% | [5]; [16] -12% and -13% | [5]; at 11.0 µM -8% | [5]; at 33.0 µM 19% | [15]; at 1.2 µM 6% | [15]; at 3.7 µM 7% | [15]; at 11.0 µM 10% | [15]; at 33.0 µM 66% | [6]; [16] -1% and -5% | [8]; [16] 17% and -22% | [8]; [17] 34% and 51% | [9]; at 1.2 µM -4% | [9]; at 3.7 µM -4% | [9]; [16] 10% and -19% | [9]; at 11.0 µM -1% | [9]; at 33.0 µM 7% | [10]; at 1.2 µM 1% | [10]; at 3.7 µM -1% | [10]; at 11.0 µM -1% | [10]; at 33.0 µM 16% | [11]; at 1.2 µM 2% | [11]; at 3.7 µM 7% | [11]; at 11.0 µM 11% | [11]; at 33.0 µM 58% | [12]; at 1.2 µM 32% | [12]; at 3.7 µM 16% | [12]; at 11.0 µM 18% | [12]; at 33.0 µM 56% | [13]; [16] 7% and -11% | [14]; at 1.2 µM -9% | [14]; at 3.7 µM -23% | [14]; at 11.0 µM -2% | [14]; at 33.0 µM 18%
active: [3]; at 100.0 µM 98% | [4]; at 100.0 µM 97% | [5]; at 100.0 µM 98% | [15]; at 100.0 µM 98% | [6]; [17] 75% and 83% | [6]; at 50.0 µM 92.8% and 99.1% | [9]; at 100.0 µM 98% | [10]; at 100.0 µM 99% | [11]; at 100.0 µM 98% | [12]; at 100.0 µM 99% | [13]; [17] 94% and 99% | [13]; at 50.0 µM 97.8% and 99.3% | [14]; at 100.0 µM 98%
18.8% (inactive) and 99.2% (active): [5]; at 50.0 µM
